AmpC inh no detg: inhibitors of E. coli AmpC beta-lactamase without detergent | Potency, µM (highest dose often 57.1 µM), without a hit: top-dose activity change, negative = inhibition, usual class: inhibitors | 0.52% of 330,000 active | AID 485341 | AmpC nitrocefin hydrolysis, absorbance 480 nm, 0.0001% Triton | P00811;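 further: plate controls were no compound for no effect and no enzyme for full effect; nearly all actives have a fitted effect of over 20% in size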
Target sequence (P00811 whole entry, looked up): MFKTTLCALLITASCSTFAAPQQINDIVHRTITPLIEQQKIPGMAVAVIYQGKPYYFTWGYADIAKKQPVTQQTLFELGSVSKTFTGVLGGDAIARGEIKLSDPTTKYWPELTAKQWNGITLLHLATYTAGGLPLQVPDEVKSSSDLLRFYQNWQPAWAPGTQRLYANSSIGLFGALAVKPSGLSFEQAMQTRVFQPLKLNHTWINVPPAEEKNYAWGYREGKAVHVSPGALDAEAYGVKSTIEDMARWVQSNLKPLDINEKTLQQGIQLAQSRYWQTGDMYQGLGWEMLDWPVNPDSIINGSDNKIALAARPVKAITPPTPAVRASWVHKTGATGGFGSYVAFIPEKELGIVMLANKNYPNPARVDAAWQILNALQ
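20 mM phosphate pH 7.0 + 0.01% (detergent screen) or 0.0001% Triton X-100; 5.3 nM AmpC reagent; cpd preinc 15 min RT; nitrocefin (800 uM stock) to start; A480 q20 s × 4 min; Activity was normalised to no-enzyme and no-compound control wells.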
SARS PLP yeast: blocks SARS-CoV papain-like protease in a yeast assay; Potency, µM (top dose mostly 32.9 µM), for the others: top-dose activity, positive = growth rescue, actives largely listed as activators; 0.19% of 330,000 active; S. cerevisiae expressing SARS-CoV PLpro, growth rescue; calls by dose curve; further: 0% is about no effect; nearly all actives have a fitted effect of over 55% in size
Pf growth 48h: P. falciparum growth inhibition at 48 hours (one generation) | Potency, µM (top dose mostly 28.7 µM), without a hit: at the top dose activity change, negative = inhibition, hits mostly inhibitors | 5.9% of 310,000 active | P. falciparum luciferase growth in erythrocytes, 48 h; further: on the % scale 0 is the no-effect control and ±100 the full control effect
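In quantitative HTS format, infected erythrocytes bearing luciferase-reporter parasites were treated for a single generation at 37 C. Luminescence after adding detection reagent served as the growth measure.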
AmpC detergent: blocks E. coli AmpC beta-lactamase in detergent assay; Potency, µM (doses to about 114 µM), for inactives: at the top dose activity change, negative = inhibition, most hits filed as inhibitors; AmpC hydrolysis of nitrocefin, absorbance 480 nm, 0.01% Triton; 0.041% of 370,000 active; P00811; AID 485294;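 further: 0% = no-compound wells and -100% = no-enzyme wells; nearly all actives have a fitted effect of over 25% in size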
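20 mM phosphate pH 7.0 + 0.01% (detergent screen) or 0.0001% Triton X-100; 5.3 nM AmpC reagent; cpd preinc 15 min RT; nitrocefin (800 uM stock) to start; A480 q20 s × 4 min; Activity was normalised to no-enzyme and no-compound control wells.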
Sm TGR inh: blocks Schistosoma mansoni thioredoxin glutathione reductase | Q962Y6 | purified TGR, DTNB reduction, TNB absorbance 405 nm | Potency, µM (titrated, usually from 114 µM), inactives show at the highest dose activity change, negative = inhibition, actives largely listed as inhibitors | 3% of 360,000 active | AID 485364; further: on the % scale 0 is the no-effect control and ±100 the full control effect; nearly all actives have a fitted effect of over 60% in size
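TGR 20 nM + NADPH 100 uM (dispensed conc.), cpd preinc 15 min RT; start with NADPH (500 uM addition) then DTNB (15 mM addition). Kinetic TNB absorbance, 405 nm filter. Four-parameter Hill fit across titration.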
Pf growth 96h: P. falciparum growth inhibition at 96 hour, primary screen for plastid delayed-death inhibitors; P. falciparum luciferase reporter growth, 96 h; Potency, µM (titrated, usually from 28.7 µM), for inactives: top-dose activity change, negative = inhibition, most hits filed as inhibitors; 6.9% of 320,000 active; AID 504834; further: on the % scale 0 is the no-effect control and ±100 the full control effect
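Plates of compound plus infected erythrocytes (2% hematocrit, 0.05% parasitemia final) incubate 96 hours, 37 C, 5% CO2. Detection reagent added; reduced luminescence from the parasites' luciferase reporter flags inhibition.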
* marks the source's active call; other numbers are inactive results. Rows were chosen to be rich in hits. Some 12% of all compounds tested hit in one or more screens of this group. Unless noted, the call rests on the fitted dose curve; in most records, active means well fitted curve in the direction sought with a large enough effect; inconclusive means small, poorly fitted or top-dose-only effect, or another doubt; inactive means no such curve, though single readings can be large; an effect the other way counts as inactive or inconclusive. Potency means the concentration at half of the fitted maximal effect.

`Cc1cc(NC(=O)c2ccc(Br)o2)cc(-c2nc3ccccc3o2)c1O` gave AmpC detergent 4.6% and Sm TGR inh -1.4%.
Cc1ccc(CNC(=O)COC(=O)c2ccc(Cl)c(N)c2)cc1 was read as AmpC inh no detg -27.2%, SARS PLP yeast -1.9%, Pf growth 48h -22.7%, AmpC detergent 9.0%, Sm TGR inh -2.0% and Pf growth 96h 53.7%.
`N#Cc1ccc(NC(=O)Cn2cnc(S(=O)(=O)N3CCCCC3)c2)cc1` gave AmpC inh no detg -23.7%, SARS PLP yeast -0.7%, Pf growth 48h 10.2%, AmpC detergent -12.4%, Sm TGR inh -16.9% and Pf growth 96h inconclusive.
Screening O=C1C(=O)c2ccc(-c3ccccc3)cc2-c2ccccc21 returned AmpC inh no detg -23.5%, SARS PLP yeast -78.2%, Pf growth 48h 10.4µM*, AmpC detergent -7.5%, Sm TGR inh -7.9% and Pf growth 96h 3.7µM*.
`CCCCOCCCn1c(N)c(C(=O)OCCOC)c2nc3ccccc3nc21` gave AmpC inh no detg 174.5%, SARS PLP yeast -8.2%, Pf growth 48h inconclusive, AmpC detergent 0.8%, Sm TGR inh 13.3% and Pf growth 96h 10.4µM*.
For O=C(CC1C(=O)NCCN1Cc1ccccc1C(F)(F)F)NCCN1CCCCC1=O (centres undefined) the results were AmpC inh no detg 1.9%, SARS PLP yeast -1.2%, Pf growth 48h 13.1%, AmpC detergent 3.4%, Sm TGR inh inconclusive and Pf growth 96h inconclusive.
`COc1cccc(CNC(=O)c2ccc3c(c2)nc2n3CCC(C)C2)c1OC` (centres undefined) gave AmpC detergent 6.4% and Sm TGR inh 3.4%.
CNC(=O)C1CCC(Cn2c(=O)c3sccc3n(CC(=O)NCc3ccccc3)c2=O)CC1 (centres undefined) was read as AmpC detergent 14.5% and Sm TGR inh -2.6%.
For CCOC(=O)c1cc(-c2ccccc2)nc2nc(N(CC)CC)sc12 the results were AmpC inh no detg 138.5%, SARS PLP yeast -2.5%, Pf growth 48h 9.28µM*, AmpC detergent -11.3%, Sm TGR inh -6.2% and Pf growth 96h 11.7µM*.
Screening COc1ccc(CCNCc2ccc(OCc3ccc(Cl)nc3)c(OC)c2)cc1OC returned AmpC inh no detg 15.1%, SARS PLP yeast 10.6%, AmpC detergent 1.4%, Sm TGR inh -4.4% and Pf growth 96h 11.7µM*.
Screening C/C(=N/O)c1ccc2c(c1)OCCOCCOc1cc(/C(C)=N/O)ccc1OCCOCCO2 returned AmpC inh no detg -36.4%, SARS PLP yeast -12.3%, Pf growth 48h inconclusive, AmpC detergent inconclusive, Sm TGR inh -7.4% and Pf growth 96h 13.1µM*.
For Cc1ccc(/C=C(\C#N)c2nc3ccccc3[nH]2)s1 the results were AmpC inh no detg -8.2%, SARS PLP yeast -10.0%, Pf growth 48h inconclusive, AmpC detergent 42.9%, Sm TGR inh 23.6% and Pf growth 96h 1.65µM*.
CCOc1ccc(N2C(=O)CC(N(Cc3ccco3)C(C)=O)C2=O)cc1 (centres undefined) was read as AmpC inh no detg 49.7%, SARS PLP yeast -0.6%, Pf growth 48h 16.8%, AmpC detergent -1.4%, Sm TGR inh 50.1µM* and Pf growth 96h inconclusive.
`CCN(CC)CCNc1ccc(CO)c2sc3ccccc3c(=O)c12` gave AmpC inh no detg 23.2%, SARS PLP yeast -2.2%, Pf growth 48h 3.7µM*, AmpC detergent -8.8%, Sm TGR inh 4.3% and Pf growth 96h 2.94µM*.
COC(=O)c1ccccc1NC(=O)c1sc2nc(C)cc(C)c2c1NC(=O)c1ccccc1Cl was read as AmpC detergent 0.7% and Sm TGR inh -4.0%.
Screening COC(=O)C1=C(c2cccc(C#N)c2)C[C@@H]2CC[C@H]1N2C(=O)N1CCOCC1 returned AmpC inh no detg -0.4%, SARS PLP yeast 2.2%, Pf growth 48h -3.1%, AmpC detergent -0.3%, Sm TGR inh -3.1% and Pf growth 96h 14.2%.
COC(=O)c1cc2sccc2n1CC(=O)Nc1ccc(OC)c(OC)c1OC was read as AmpC inh no detg 13.9%, SARS PLP yeast 0.8%, Pf growth 48h 2.08µM*, AmpC detergent 0.8%, Sm TGR inh 1.7% and Pf growth 96h 20.0%.
`COc1c(Cl)cc(C(=O)N(Cc2ccc(C)o2)C2CCS(=O)(=O)C2)cc1Cl` (centres undefined) gave AmpC detergent inconclusive and Sm TGR inh -13.2%.
Cc1cc2c(n1-c1ccc(C(=O)NCCc3ccc(Cl)cc3)cc1)CCC(C)C2 (centres undefined) was read as AmpC detergent 6.8% and Sm TGR inh -11.0%.
Cc1ccccc1CNC(=O)CCSCc1cnn(-c2ccccc2)c1-n1cccc1 was read as AmpC detergent -3.8% and Sm TGR inh -5.0%.
For Cn1c(=O)c(N)c2c3c(c(Br)ccc31)C(=O)c1ccccc1-2 the results were AmpC inh no detg -18.4%, SARS PLP yeast -1.7%, Pf growth 48h inconclusive, AmpC detergent 12.4%, Sm TGR inh 12.6µM* and Pf growth 96h inconclusive.
For O=C(CCN1C(=O)/C(=C/c2ccccc2F)SC1=S)NCCCN1CCOCC1 the results were AmpC inh no detg 97.3%, SARS PLP yeast -1.1%, Pf growth 48h inconclusive, AmpC detergent -10.2%, Sm TGR inh -14.9% and Pf growth 96h 6.7%.
`COc1ccc(CCNC(=S)N2CCN(S(=O)(=O)c3ccc(C)cc3)CC2)cc1` gave AmpC inh no detg -25.8%, SARS PLP yeast -1.2%, Pf growth 48h 2.94µM*, AmpC detergent -12.6%, Sm TGR inh -1.0% and Pf growth 96h 2.62µM*.
O=C1C(=Nc2cccc(Cl)c2)CC(c2ccc(Cl)cc2)N1c1cccc(Cl)c1 (centres undefined) was read as AmpC inh no detg -27.3%, SARS PLP yeast 1.1%, Pf growth 48h inconclusive, AmpC detergent -5.5%, Sm TGR inh -7.8% and Pf growth 96h inconclusive.
CCC(=O)C1=C(c2ccc(OC)c(OC)c2)N(C(=O)CC)n2c(CC)nnc2S1 was read as AmpC detergent 0.7% and Sm TGR inh inconclusive.
For CCN(CC)S(=O)(=O)c1cccc(NC(=O)COC(=O)/C=C/c2ccco2)c1 the results were AmpC inh no detg -26.3%, SARS PLP yeast 4.0%, Pf growth 48h 39.8%, AmpC detergent -10.1%, Sm TGR inh 22.4µM* and Pf growth 96h 56.2%.
`COc1ccc(OC)c(C(c2nnnn2C2CCCC2)N2CCN(c3ccc(F)cc3)CC2)c1` (centres undefined) gave AmpC inh no detg 0.7%, SARS PLP yeast -9.7%, Pf growth 48h 11.7µM*, AmpC detergent -1.1%, Sm TGR inh -5.2% and Pf growth 96h 23.5%.
